Measurements: PubChem BioAssay AID1509 (The Scripps Research Institute Molecular Screening Center, 2009)
The campaign covered roughly 220,000 compounds. About 770 (0.35%) were called active. Many of the other results were omitted from the sample, so actives are more common in it than they were. Unmarked numbers belong to inactive results. Rule as the data show it: active = activation above about 11%; inactive = the rest.

Biological target: Sphingosine 1-phosphate receptor 4 (Homo sapiens) (UniProt O95977)
Sequence (O95977 whole entry, looked up): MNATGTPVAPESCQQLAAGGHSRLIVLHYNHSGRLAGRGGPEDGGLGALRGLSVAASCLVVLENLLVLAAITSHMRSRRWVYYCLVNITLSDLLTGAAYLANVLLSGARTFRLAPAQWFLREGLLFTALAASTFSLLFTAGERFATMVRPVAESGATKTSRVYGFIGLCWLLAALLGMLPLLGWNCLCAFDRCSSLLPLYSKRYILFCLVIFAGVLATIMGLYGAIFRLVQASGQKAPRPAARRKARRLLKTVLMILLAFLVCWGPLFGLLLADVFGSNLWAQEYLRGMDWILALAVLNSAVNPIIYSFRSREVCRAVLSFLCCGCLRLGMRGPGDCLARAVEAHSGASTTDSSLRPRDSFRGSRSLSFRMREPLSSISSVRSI
Test: activators of human S1P4 receptor – cell-based, primary screen (AID 1509);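 also: 0% = DMSO vehicle and 100% = reference agonist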
Conditions: S1P4-expressing cell line, agonist reporter assay; at 4.98 µM; stronger effect = higher value

| Structure (SMILES) | activation |
| --- | --- |
| O=c1[nH]c(=O)n(-c2ccc(F)cc2)c(O)c1C=NCCN1CCCCC1 | 0.64% |
| O=c1[nH]c(CN2CC=C(c3ccccc3)CC2)nc2scc(-c3cccs3)c12 | 0.84% |
| CC(C)N(CC#CCC1(O)c2ccccc2-c2ccccc21)C(C)C | 16.1% (active) |
| Cc1cccc(-n2c(O)c(C=NC34CN5CN(CN(C5)C3)C4)c(=O)[nH]c2=O)c1 | -0.41% |
| NCC(O)c1ccc(O)cc1 (stereo not given) | 1.71% |
